Measured values published in ChEMBL document CHEMBL3988442, “University of Dundee, Small-Polar-MMV Screening Library” (2021).

Biological target: Shiga toxin 2 (Escherichia coli O157:H7) (UniProt P09385+P09386)
Experiment: E. coli 0.157:H7 Shiga Toxin SOP - stx2 screening assay
Format: functional
Set-up: scale not given: direction of the effect not stated beside the values
Settings: 30 µM

Compound | Percent Effect [%]
Cc1ncsc1C(=O)NCCSCCCO | -35.1
COC1CCN(C(=O)CCc2c(C)nc3ccnn3c2C)CC1 | 21
NC(=O)c1cnn2c1NCC(CNCCCOc1ccccc1F)C2 (stereo not given) | 17.4
O=C(c1cc(C2CC2)[nH]n1)N1CCCC(n2cncn2)C1 (stereo not given) | 12.1
CC(NC1CCN(CCS(C)(=O)=O)CC1)c1ccc(Cl)cc1 (stereo not given) | -1.87
O=S1(=O)C[C@@H]2[C@H](C1)N(Cc1ncc[nH]1)CCN2CC1CC1 | 4.23
Cc1ccc(-c2nc(CN3CCCC(Cn4cncn4)C3)no2)cc1 (stereo not given) | -11.2
O=C(Nc1ccccc1)C1CN(CC2CC2)CC12CCOCC2 (stereo not given) | -13.2
COC[C@@]12CCO[C@@H]1CCN(C(=O)COc1ccccc1OC)C2 | 19.5
CSc1ncc(C(=O)N2C[C@H]3CC[C@@H]2CN(Cc2ccccc2)C3)cn1 | -17.1
O=C(CNC(=O)N1CCc2c([nH]c3ccc(Cl)cc23)C1)N1CCOCC1 | -37.6
O=C(c1ncccn1)N1C[C@H]2CCC[C@@]2(COCc2cccnc2)C1 | -6.19
CCOc1ccnc(N2CCN(C(=O)C(C)(C)C#N)CC2)n1 | 37.3
CCc1noc(C)c1C(=O)N1CCCC1Cn1nc(C)cc1C (stereo not given) | 27.6
CNC(=O)[C@@]12CCC3(CCN(C(C)=O)CC3)[C@@H]1CN(S(C)(=O)=O)C2 | -15.9
Cc1cnn(CC(C)NCc2csc(-c3cnn(C)c3)n2)c1 (stereo not given) | -23.5
Cn1ccc(CN2CCC(OCCc3ccccc3)CC2)cc1=O | 8.32
Cn1cnnc1C1CCCN(C(=O)c2ccc3c(c2)OCCCO3)C1 (stereo not given) | 1.29
O=C([C@H]1C[C@@H]2CCN(C3CCOCC3)C[C@@H]2O1)N1CCOCC1 | -10.3
c1ccc2sc(CN3CCCC3c3noc(C4CC4)n3)nc2c1 (stereo not given) | 3.03

Compound | Percent Effect [%]
CC1CCCN(Cc2c(C3CCOCC3)[nH]c3ncccc23)C1 (stereo not given) | 12.7
Cc1ccc(C(=O)NCCNc2ncccc2C#N)c(=O)[nH]1 | -19.7
CCN1CCN(C(=O)c2cc(C(=O)OC)nn2-c2ccccc2)CC1 | 26.1
Cc1cc(C)n(C2CN(CC(O)c3ccc4c(c3)OCO4)C2)n1 (stereo not given) | 7.61
Cc1ccccc1C(=O)NCc1ccc(N2CCNC(=O)C2)c(F)c1 | 0.0326
Cc1noc(C)c1C(=O)NCC(c1ccc(F)cc1)N(C)C (stereo not given) | 16
COc1ccc(C[C@H]2CN(c3nnc(C)s3)CC[C@@H]2OC)cc1 | -17.5
Cc1cc2nc(SCC(=O)N3CCCC3)n(-c3ccccc3)c(=O)c2[nH]1 | -24.4
O=C(c1cc(Cl)c2c(c1)OCO2)N1CCN(c2ccccn2)CC1 | 18.3
Cc1cc2c(=O)n3c(nc2s1)CCN(Cc1cnn(C)c1C)CC3 | 8.81
O=C(C1CCOCC1)N1CCc2ncnc(-c3ccc(F)cc3)c2CC1 | -14
Cc1ccc(S(=O)(=O)N2CSCC2C(=O)N(C)C2CC2)cc1Cl (stereo not given) | 19.2
Cc1ncc(CNC(=O)CCc2cccc(F)c2)c(C2CCCN2C)n1 (stereo not given) | -9.03
NC(=O)C1CCN(c2nc3nccc(-c4ccccn4)c3c(=O)[nH]2)CC1 | 2.69
CCOc1nc2cccnc2n(CC(=O)NCCOC)c1=O | -9.03
COCc1cc(O)nc(C2CCCN(Cc3cc(OC)ccc3F)C2)n1 (stereo not given) | 17.7
CC(=O)N1CC(=O)N(c2cnn(C)c2)CC12CCN(CC1CC1)C2 (stereo not given) | -23.2
CCN1CCN(CC(O)c2ccc(F)cc2)CC1 (stereo not given) | 19.4
CNc1cc(C)nc(C2CN(Cc3cc[nH]n3)CCO2)c1 (stereo not given) | 13.3
Cc1cnn(CCNCc2csc(-c3cccs3)n2)c1 | 19.3
